Not all results are given here.
aSyn 5UTR act – Activators via SNCA 5'UTR binding, MLPCN. alpha-synuclein 5'UTR reporter, activators screen. activity score, % (tested at 7.5 µM), hits read low. actives 7.1% (n = 300,000); in the data active = activity score below about -60%
Numbers without * were called inactive.

SMILES | aSyn 5UTR act
CCN(CC)S(=O)(=O)c1ccc2oc(Nc3ccccc3)nc2c1 | -128.8*
CCOC(=O)c1ccc2[nH]c3c(c2c1)CCCC3 | -124.2*
N#CC1=C(N)NC(SCc2ccc(F)cc2)=C(C#N)C12CCCCC2 | -83.2*
COc1ccc(C(=O)NNC2=Nc3cccc4cccc2c34)cc1 | 58.3
CN(C)C(=O)c1cc(C(=O)c2ccc(F)cc2F)c[nH]1 | -72.4*
Cc1cccnc1NC(=S)Nc1ncccc1C | -119.5*
CCCCOC(=O)N/N=C/C=C/c1ccccc1 | -87.5*
COCC(=O)Nc1c(C(=O)Nc2cccc(OC)c2)oc2ccccc12 | -217.9*
CCc1ccc2nc(N3C(=O)C(O)=C(C(=O)c4ccco4)C3c3cccs3)sc2c1 (stereo not given) | -101.6*
CCOc1ccc(C(=O)N2CCc3ccccc32)cc1 | -104.1*
COc1cccc(/C=N/Nc2nn3cnnc3c3ccccc23)c1 | -61.8*
COc1ccccc1/C=N/NC(=O)c1nnn(-c2nonc2N)c1-c1cccs1 | -80.1*
COc1cc(OC)c(NC2=CC(=O)C(=O)c3ccccc32)cc1Cl | 107.4
O=C(NC1CCC(O)CC1)c1ccc(-c2ccc(Cl)cc2)o1 (stereo not given) | -111.5*
O=C(Nc1nnc(Cc2ccccc2F)s1)Nc1ccccc1F | -98.6*
COc1ccc(CNc2nc3nc(C)c(Cl)c(C)n3n2)cc1 | -64.7*
O=C(Cn1cc(C(=O)C2CC2)c2ccccc21)NCc1ccccc1 | -81.4*
Cc1cc(NC(=O)c2nn(C)c(C)c2Br)no1 | -87.5*
COc1ccccc1CCC(=O)Nc1ccc(C)cc1Cl | -160.2*
Cc1ccccc1Cn1ccc(-c2ccc3c(c2)OCO3)n1 | -129.7*
CC(C)CCNC(=O)c1ccccc1NC(=O)C1=CSCCO1 | -119.0*
O=[N+]([O-])c1cccc(-c2cn3ccccc3n2)c1 | -92.8*
O=C(NCCN1C(=O)C2C3C=CC(C3)C2C1=O)Nc1ccc(Br)cc1 (stereo not given) | -143.8*
Clc1ccccc1-c1ncc(-c2ccccc2)o1 | -143.0*
OCc1nc2ccccc2n1CCCOc1ccc(Br)cc1 | -104.3*
SMILES | aSyn 5UTR act
COc1cc2c(cc1OC)C(c1ccccc1)N(C(=O)c1cccc(S(C)(=O)=O)c1)CC2 (stereo not given) | -67.1*
COc1ccc2[nH]c(-c3ccccc3)cc2c1 | -139.2*
Cc1cc(/C=c2\sc3nc4ccccc4n3c2=O)c(C)n1-c1ccc(C(=O)O)cc1 | -61.8*
Cc1ccc(C(=O)NCCc2ccncc2)cc1 | -113.8*
CC(C)(C)c1cc[n+](C2=C([O-])c3ccccc3C(=O)/C2=N\S(=O)(=O)c2cccs2)cc1 | 68.7
CCc1ccc(NC(=S)NCc2ccccc2)cc1 | -89.9*
CC(C)C(=O)Nc1nc2cc3c(cc2s1)OCO3 | -178.5*
CC1Cc2ccccc2N1C(=O)CSc1ncc(-c2ccc(F)cc2)n1C (stereo not given) | -125.6*
O=C(Cc1ccccc1)n1nc(-c2ccco2)nc1SCc1ccccc1 | -70.8*
COc1ccc(C(=O)/C=C/Sc2nc3ccccc3o2)cc1 | -169.0*
O=C(Nc1cccc(-c2nc3ccccc3o2)c1)c1ccc(N2C(=O)C3C4C=CC(C4)C3C2=O)cc1 (stereo not given) | 88.3
S=C(Nc1ccc2nsnc2c1)NC1CCCCC1 | -163.3*
CCCN1CCC(=NNc2ccc(S(=O)(=O)N3CCOCC3)cc2[N+](=O)[O-])CC1 | 64.1
COc1ccc(Br)cc1/C=C/C(=O)Nc1ccc(C)cc1 | -86.3*
Cc1cc2ccc3ccccc3c2cc1CN(C)C | -75.9*
S=c1[nH]nc(-c2cc3c(s2)-c2ccccc2CC3)o1 | -123.5*
CCCCn1c(=O)[nH]c(=O)c2c1nc(Cn1ncc(Cl)c(Cl)c1=O)n2CCC | -106.0*
Cc1ccc(C2=NCN(c3ccc(C(=O)O)cc3)C(=S)N2)cc1 | -116.5*
COc1ccc(C(CC(=O)Nc2ccccn2)N2Cc3ccccc3C2=O)cc1 (stereo not given) | -113.4*
CCC(C)Nc1nc(N)c([N+](=O)[O-])c(NC2CCCCC2)n1 (stereo not given) | 102.2
Cn1c(=NC(=O)CS(=O)(=O)c2ccccc2)sc2ccccc21 | -75.9*
CC(C)(C)C1C/C(=C/c2ccccn2)C(=O)/C(=C/c2ccccn2)C1 (stereo not given) | 103.3
CC1CCCCN1C(=O)CSc1nnc(-c2cccs2)o1 (stereo not given) | -107.7*
O=C1c2ccccc2C(=O)N1CCOc1ccccc1 | -96.4*
CCCC(=O)n1nc(-c2ccc(C)cc2)nc1NCc1ccco1 | -88.1*
SMILES | aSyn 5UTR act
COc1ccc(-c2nnc(-c3ccc(F)cc3)o2)cc1 | -152.1*
O=C(O)c1cc(N/N=C/c2ccc(OCc3ccccc3)cc2)ccc1Cl | -172.0*
O=C(COc1ccccc1)Nc1cccc(-c2nc3ccccc3[nH]2)c1 | -63.5*
O=C(CCN1C(=O)/C(=C/c2ccccc2)SC1=S)N1CCCCCC1 | -62.4*
O=C(/C=C/NCc1cccnc1)c1ccc(Br)cc1 | -66.4*
Nc1nn(-c2cccc(F)n2)cc1-c1ccccc1 | -112.7*
COc1ccccc1CNC(=O)CN1C(=O)c2cccc(N)c2C1=O | -64.6*
C/C(=N/NC(=O)c1cc2ccccc2cc1O)C1C(=O)c2ccccc2C1=O | -93.9*
Cc1cccc2c1Sc1ccc(Cl)cc1CC2N1CCNCC1 (stereo not given) | 104.2
COc1ccc(C)cc1NC(=O)CSc1nnc(-c2ccc(C)cc2)o1 | -108.8*
N#C/C(=C\c1ccco1)Sc1nc2ccccc2s1 | -83.6*
CN(C)/C=N/c1ncc(C(=O)c2ccc(Cl)cc2)s1 | -72.4*
Cc1ccc(NC(=O)N/C=C/c2ccc(Cl)cc2)cc1 | -94.3*
Cc1cccc(C(=O)Nc2nc(C)c(C(=O)Nc3ccc4c(c3)CCC4)s2)c1 | -120.9*
c1ccc2[nH]c(-c3cscn3)nc2c1 | -99.0*
O=C(N=C1c2ccccc2CN1c1ccc(F)cc1)c1ccc(Cl)nc1 | -94.2*
CCCc1cc(C(=O)NC2CCCC2)no1 | -94.5*
COc1ccc(-c2csc(NC(=O)C3=NN(c4ccccc4)C(=O)CC3)n2)cc1 | -85.9*
CCc1ccc(NC(=O)c2cnn(-c3ccccc3)c2C)cc1 | -82.9*
Cc1cc(C(=O)N/N=C/c2c(C)nn(-c3ccccc3)c2C)c(C)o1 | -69.2*
O=C(Nc1ccc(Cl)cc1)Nc1cccnc1 | -66.2*
Cc1c(C(=S)Nc2ccccc2)cnn1-c1ccccc1 | -108.1*
C=CCc1cccc(/C=N/NC(=O)CNc2ccccc2)c1O | 73.9
CC(=O)c1c(C)[nH]c(C(=O)CSc2nnc(C)s2)c1C | -110.3*
COc1ccc(NC(=O)c2cc(C)no2)cc1 | -65.1*
SMILES | aSyn 5UTR act
CC(C)(O)C(=O)N=Nc1c(O)[nH]c2ccccc12 | -96.4*
CC(=O)c1ccc(S(=O)(=O)N2CCCC2)cc1 | -84.1*
Cc1ccc(NC(=O)CN(C)C(=O)Cn2ncc(Cl)c(Cl)c2=O)cc1 | 81.7
Cn1c(N)c(C(=O)Nc2ccc3ccccc3c2)sc1=S | -186.2*
CC(=O)c1cccc(NC(=O)Nc2nc(C)cc(C)n2)c1 | -85.3*
CCOC(=O)c1c(C)oc2c1c(C(c1cccnc1)N1CCOCC1)c(O)c1ccccc12 (stereo not given) | -245.3*
Cc1cc(N)n2ncc(-c3ccccc3)c2n1 | -148.5*
O=C(O)C(=O)/C(=C\c1cccc(Cl)c1)c1ccc2ccccc2n1 | -80.1*
CCCc1cc2c(=O)c(-c3ccc4c(c3)OCCO4)coc2cc1OC(=O)c1ccco1 | -286.8*
O=C(Nc1ccccc1OC(F)F)c1cc2c(s1)CCC2 | -161.5*
COCCN1C(=O)/C(=C/c2ccc(N3CCCC3)cc2)SC1=S | -85.4*
COc1ccc2oc(C)c(C(=O)c3ccc(C)cc3)c2c1 | -86.1*
CCCc1nn(C)c(C(=O)Nc2ccc(Cl)cc2)c1Cl | -79.2*
CN(C)/C=C/C(=O)c1ccc(Br)cc1 | -70.4*
Cc1cccc(NC(=O)c2c(O)c3ccccc3n(C)c2=O)c1 | -141.5*
O=C(NNc1c2ccccc2nc2ccccc12)c1ccccc1O | -92.9*

Bioassay records as filed in PubChem.
